± gives the standard deviation.
Columns and labels:
Settings in all cases: modulator concentration 10 µM
[1] = system: RAW-Dual (murine macrophage reporter line); assay: NF-kB reporter (SEAP) activity fold change vs agonist alone; higher = enhanced NF-kB activity
Method in brief: (§1)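 Overnight stimulation with a PRR agonist followed pre-incubation for 1 hour at 37 °C with compound at 10 μM final. This was done in RAW-Dual murine macrophage reporter cells seeded at 50 000 per well in 384-well plates. NF-κB (SEAP, QUANTI-Blue absorbance at 620 nm) and IRF (Lucia luciferase, QUANTI-Luc luminescence) were read from the supernatant. Each reporter's fold change relative to the mean agonist-only control on the same plate was averaged over replicate plates.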

[2] = system: RAW-Dual (murine macrophage reporter line); assay: IRF reporter (Lucia luciferase) activity fold change vs agonist alone; higher = enhanced IRF activity
Method in brief: as §1

[3] = system: RAW-Dual (murine macrophage reporter line); assay: viability score (confluency relative to resting cells, overnight) (fraction); higher = more viable, active = viable (0.7 or more)
Method in brief: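 RAW-Dual macrophages in 384-well plates were treated overnight with compound at 10 μM final. IncuCyte imaging recorded confluency, and IncuCyte software built two confluency masks across every imaged well. The viability score expresses confluency relative to resting cells and was judged against a cutoff, which a compound met only if both masks exceeded 70% of resting cells.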

[4] = agonist: CpG ODN 1826 0.5 ug/mL

SMILES | NF-kB reporter [1, 4] | NF-kB reporter ([1]; agonist: LPS 0.1 ug/mL) | NF-kB reporter ([1]; agonist: MPLA […]) | IRF reporter ([2]; agonist: 3'3'-cGAMP 10 ug/mL) | IRF reporter ([2]; agonist: LPS 0.1 ug/mL) | IRF reporter ([2]; agonist: MPLA […]) | viability score [3]
CC(C=CC1=C(C)CCCC1(C)C)=CC=CC(C)=CC(=O)O | 1.29 ± 0.11 | 0.943 ± 0.078 | 1.01 ± 0.1 | 0.568 ± 0.031 | 1.1 ± 0.14 | 0.904 ± 0.19 | 0.986 (active)
CCCCCCCC(=O)N[C@H](CN1CCCC1)[C@H](O)c1ccc2c(c1)OCCO2 | 0.989 ± 0.097 | 1.03 ± 0.067 | 1.21 ± 0.026 | 0.853 ± 0.047 | 1.03 ± 0.15 | 1.2 ± 0.11 | 0.968 (active)
Clc1cccc(C=Cc2nn3c(Cc4ccccc4)nnc3s2)c1 | 0.885 ± 0.04 | 0.927 ± 0.092 | 1.12 ± 0.06 | 0.86 ± 0.039 | 1.35 ± 0.24 | 1.44 ± 0.43 | 0.987 (active)
O=C(CSC1CC(=O)N(c2ccc(C(=O)O)cc2)C1=O)Nc1ccc(Cl)cc1 (configuration not stated) | 0.921 ± 0.11 | 0.931 ± 0.16 | 1.05 ± 0.046 | 0.396 ± 0.085 | 0.99 ± 0.045 | 0.982 ± 0.12 | 1 (active)
Cc1cccc(NC(=O)CSc2nc(N3CCCCC3)nc3ccccc23)c1 | 0.963 ± 0.088 | 1.11 ± 0.092 | 0.98 ± 0.13 | 0.955 ± 0.055 | 1.22 ± 0.13 | 1.43 ± 0.26 | 0.993 (active)
CC(CS)C(=O)N1CCCC1C(=O)O (configuration not stated) | 0.96 ± 0.096 | 0.932 ± 0.068 | 0.977 ± 0.18 | 0.973 ± 0.03 | 1.22 ± 0.12 | 1.33 ± 0.18 | 1.02 (active)
Cc1cc(=O)[nH]c(-n2nc(C)c(CCC(=O)N3CCN(C)CC3)c2C)n1 | 1.16 ± 0.092 | 1.13 ± 0.089 | 0.977 ± 0.028 | 1.01 ± 0.084 | 1.05 ± 0.12 | 0.931 ± 0.095 | 0.994 (active)
Cc1cc(=O)n2c(-c3cccc(NC(=O)c4ccc(C(F)(F)F)cc4)c3)csc2n1 | 0.824 ± 0.044 | 1.12 ± 0.09 | 1.68 ± 0.46 | 0.731 ± 0.035 | 1.28 ± 0.21 | 1.5 ± 0.44 | 0.99 (active)
COc1ccc(C(O)CN2CCN(c3cccc(C)c3C)CC2)cc1OC (configuration not stated) | 0.724 ± 0.18 | 0.928 ± 0.095 | 0.95 ± 0.06 | 0.956 ± 0.054 | 0.873 ± 0.16 | 1.04 ± 0.12 | 0.997 (active)
Cc1ccc(NS(=O)(=O)c2cc3c4c(cccc4c2)C(=O)NC3=O)cc1C | 0.535 ± 0.034 | 0.381 ± 0.03 | 0.875 ± 0.025 | 0.532 ± 0.033 | 0.908 ± 0.092 | 0.815 ± 0.14 | 0.802 (active)
COCCCC/C(=N\OCCN)c1ccc(C(F)(F)F)cc1.O=C(O)/C=C\C(=O)O | 0.903 ± 0.072 | 0.902 ± 0.042 | 1.23 ± 0.15 | 0.829 ± 0.04 | 1.42 ± 0.083 | 1.67 ± 0.14 | 0.985 (active)
COc1ccc(OC)c(NC(=O)COc2cccc3c2OC(C)(C)C3)c1 | 0.489 ± 0.039 | 1.2 ± 0.095 | 1.22 ± 0.053 | 0.777 ± 0.054 | 0.912 ± 0.059 | 1.02 ± 0.077 | 0.976 (active)
CCCC(=O)Nc1ccc(N2CCCCC2)cc1 | 0.833 ± 0.067 | 0.901 ± 0.046 | 0.979 ± 0.09 | 0.895 ± 0.043 | 1.48 ± 0.1 | 1.65 ± 0.17 | 0.985 (active)
CCn1cc(C(=O)O)c(=O)c2cc(F)c(N3CCN(C)CC3)cc21.CS(=O)(=O)O | 1.12 ± 0.15 | 1.3 ± 0.22 | 0.938 ± 0.096 | 0.858 ± 0.037 | 1.45 ± 0.12 | 1.17 ± 0.11 | 0.986 (active)
CCOC(=O)c1ccc(N2C(=O)CC(N3CCN(c4ccc([N+](=O)[O-])cc4)CC3)C2=O)cc1 (configuration not stated) | 0.813 ± 0.072 | 1.08 ± 0.066 | 0.928 ± 0.071 | 1.06 ± 0.039 | 1.64 ± 0.13 | 1.47 ± 0.13 | 0.997 (active)
Cc1ccc2[nH]c3nc(C)cc(C)c3c(=O)c2c1 | 0.967 ± 0.16 | 1.08 ± 0.091 | 0.993 ± 0.12 | 1.01 ± 0.052 | 1.25 ± 0.25 | 1.31 ± 0.21 | 0.704 (active)
COc1cccc(S(=O)(=O)N2CCCC(c3nnc(C(F)(F)F)o3)C2)c1 (configuration not stated) | 0.892 ± 0.039 | 1.08 ± 0.09 | 1.03 ± 0.06 | 0.885 ± 0.041 | 1.11 ± 0.27 | 1.3 ± 0.36 | 1.02 (active)
CCOc1ccc2nc(SC(c3ccccc3)c3ccccc3)sc2c1 | 1.01 ± 0.17 | 0.967 ± 0.099 | 0.974 ± 0.14 | 1.01 ± 0.036 | 1.2 ± 0.18 | 1.04 ± 0.31 | 0.661 (inactive)
CC(C)(C)c1ccc(C2=NC(=Cc3cccc4ccccc34)C(=O)O2)cc1 | 0.986 ± 0.078 | 1.05 ± 0.082 | 0.97 ± 0.034 | 0.857 ± 0.11 | 1.1 ± 0.11 | 1 ± 0.19 | 1 (active)
C#CC1(O)CCC2C3CCC4=Cc5oncc5CC4(C)C3CCC21C (configuration not stated) | 1.26 ± 0.31 | 1.27 ± 0.094 | 1.2 ± 0.082 | 0.787 ± 0.046 | 1.35 ± 0.2 | 1.56 ± 0.15 | 0.958 (active)
CN1CCN(c2nc(C3=C(c4c[nH]c5ccccc45)C(=O)NC3=O)c3ccccc3n2)CC1 | 0.748 ± 0.034 | 0.961 ± 0.081 | 1.21 ± 0.071 | 0.798 ± 0.041 | 1.14 ± 0.24 | 1.17 ± 0.32 | 0.988 (active)
COC(=O)C1=C(C)NC(C)=C(C(=O)OC(C)C)C1c1cccc2nonc12 (configuration not stated) | 0.79 ± 0.062 | 0.942 ± 0.073 | 1.11 ± 0.096 | 0.645 ± 0.04 | 1.08 ± 0.07 | 0.967 ± 0.14 | 1 (active)
CCCc1nn(C)c2c(=O)[nH]c(-c3cc(S(=O)(=O)N4CCN(C)CC4)ccc3OCC)nc12 | 0.951 ± 0.23 | 1.03 ± 0.07 | 1 ± 0.068 | 0.928 ± 0.036 | 1.25 ± 0.16 | 1.37 ± 0.22 | 0.986 (active)
O=C(NCC#CCN1CCc2ccccc2C1)c1cccc(Br)c1 | 0.87 ± 0.043 | 1.12 ± 0.095 | 0.94 ± 0.057 | 1.01 ± 0.057 | 1.14 ± 0.069 | 1.26 ± 0.12 | 1.01 (active)
O=C(NC1CCC(Oc2ncc(F)cn2)CC1)c1cccc(F)c1 (configuration not stated) | 0.976 ± 0.084 | 1.01 ± 0.079 | 0.913 ± 0.079 | 1.01 ± 0.064 | 1.08 ± 0.088 | 1.04 ± 0.27 | 1.01 (active)
COc1ccccc1OCC(O)CN1CCN(CC(=O)Nc2c(C)cccc2C)CC1 (configuration not stated) | 0.99 ± 0.087 | 0.943 ± 0.089 | 1.06 ± 0.056 | 0.967 ± 0.092 | 0.996 ± 0.061 | 0.936 ± 0.078 | 1 (active)

Reference: the supplement of paper PMC10646978
